From PubChem BioAssay AID2810 (NMMLSC, 2010) come the findings set out here.

About 65 (5%) of roughly 1,200 compounds were called active. The sample holds actives, similar compounds and a random draw of the others, so the mix is not that of the screen.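 How the source made its calls: active means at either tested dose, response and 90th-percentile vesicle-stain brightness of CD8 cells under set limits and under 9% cells vesicle-bound; inactive means the rest.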

The experiment is described as follows: modulators of CD8 T cell-vesicle binding, confirmation, cherry-picked primary hits, two concentrations (AID 2810).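 On percent response (vesicle binding): ratio of mean FL2 vesicle stain of CD8+ cells to that row's control.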 To be noted: 2C CD8+ T cell-vesicle binding, flow cytometry; for double positive events: CD8+/vesicle+ events.
The mark [1] stands for this setting: at 15.4 µM, stronger effect = lower value.

As to `Cc1sc(NC(=O)CN2CCOCC2)c(C#N)c1C`, the double positive events runs as follows: (at 7.7 µM) 10.4%; under setting [1], 29%. Also, the percent response (vesicle binding) is 344% (inactive) under setting [1] and 364% (response, at 7.7 µM).

In the case of `O=C(Nc1nnc(C2=COCCO2)o1)C1CCCCC1`, the double positive events by setting is: (at 7.7 µM) 47.3%; under setting [1], 23%. Further, the percent response (vesicle binding) by setting is: under setting [1], 200% (inactive); (response, at 7.7 µM) 280%.

With `COc1cc(Cl)c(S(=O)(=O)n2cnc(C)c2)cc1Cl`, the double positive events by setting is: (at 7.7 µM) 9.6%; under setting [1], 9.7%. Besides, the percent response (vesicle binding) was 141% (inactive) under setting [1] and 151% (response, at 7.7 µM).

On to `Cc1cc(C)nc(SCCn2c(N3CC(C)OC(C)C3)nc3c2c(=O)n(C)c(=O)n3C)n1` (stereo not given), for which the double positive events amounted to 12.7% (at 7.7 µM) and 28.3% under setting [1]. The percent response (vesicle binding) is, setting by setting: under setting [1], 226% (inactive); (response, at 7.7 µM) 172%.

For the compound `CCOCC(=O)Nc1ccc(S(=O)(=O)N2CCC(c3nc4ccccc4[nH]3)CC2)cc1`, the double positive events reads like this: (at 7.7 µM) 7.3%; under setting [1], 21.4%. The percent response (vesicle binding) is 156% (inactive) under setting [1] and 124% (response, at 7.7 µM).

Turning to `CCOC(=O)C1CCN(C(=O)CN2C(=O)c3ccccc3S2(=O)=O)CC1`, the double positive events stood at 13% (at 7.7 µM) and 23% under setting [1]. For the same compound, the percent response (vesicle binding) is, setting by setting: under setting [1], 203% (inactive); (response, at 7.7 µM) 166%.

On to `COc1ccc(C2(O)CCN(CCCCOc3ccccc3)CC2)cc1`, for which the double positive events runs as follows: (at 7.7 µM) 12.9%; under setting [1], 31.8%. In addition, the percent response (vesicle binding) is 292% (inactive) under setting [1] and 174% (response, at 7.7 µM).

As to `CCc1ccccc1NC(=O)NCc1ccc2c(c1)OCO2`, the double positive events is, setting by setting: (at 7.7 µM) 17.2%; under setting [1], 20%. For the same compound, the percent response (vesicle binding) runs as follows: under setting [1], 361% (inactive); (response, at 7.7 µM) 479%.

`O=C(NC(=S)NCc1ccco1)c1ccc(Br)cc1`: the double positive events worked out at 18.8% (at 7.7 µM) and 5.9% under setting [1]. In addition, the percent response (vesicle binding) under setting [1] is 52.9% (active) and the percent response (vesicle binding) (response, at 7.7 µM) worked out at 186%.

For the compound `CS(=O)(=O)c1cccc(-c2csc(N3CCC(C(N)=O)CC3)n2)c1`, the double positive events stood at 18.3% (at 7.7 µM) and 37.8% under setting [1]. Also, the percent response (vesicle binding) by setting is: under setting [1], 182% (inactive); (response, at 7.7 µM) 192%.

Take `Cc1ccc(/C=N/Nc2ccc(F)cc2F)s1`: the double positive events worked out at 17.7% (at 7.7 µM) and 29.3% under setting [1]. The percent response (vesicle binding) by setting is: under setting [1], 280% (inactive); (response, at 7.7 µM) 159%.

With `COc1ccc(NC(=O)Cc2ccc(C)c(C)c2)cc1S(=O)(=O)N1CCCCC1`, the double positive events reads like this: (at 7.7 µM) 37.7%; under setting [1], 10.7%. Moreover, the percent response (vesicle binding) reads like this: under setting [1], 257% (inactive); (response, at 7.7 µM) 649%.

As for `O=C(Nc1nc2ccccc2n1CCN1CCOCC1)c1ccc(Cn2cc([N+](=O)[O-])cn2)o1`, the double positive events by setting is: (at 7.7 µM) 23.6%; under setting [1], 23.8%. The percent response (vesicle binding) is, setting by setting: under setting [1], 145% (inactive); (response, at 7.7 µM) 260%.

Consider `CCCNC(=O)c1nc2ncc(Br)cn2n1`, for which the double positive events runs as follows: (at 7.7 µM) 15.3%; under setting [1], 1%. Further, the percent response (vesicle binding) runs as follows: under setting [1], 43% (active); (response, at 7.7 µM) 231%.

Regarding `C=CCn1c(C)cc(-c2csc(NCC)n2)c1C`, the double positive events by setting is: (at 7.7 µM) 11.2%; under setting [1], 24.9%. Besides, the percent response (vesicle binding) under setting [1] was 196% (inactive) and the percent response (vesicle binding) (response, at 7.7 µM) was determined as 160%.

Take `CCCCN(C(=O)CCCc1nc2ccccc2s1)c1c(N)n(CC(C)C)c(=O)[nH]c1=O`: the double positive events (at 7.7 µM) came out at 14.2% and the double positive events under setting [1] stood at 7.8%. Besides, the percent response (vesicle binding) by setting is: under setting [1], 50.8% (inactive); (response, at 7.7 µM) 386%.

Turning to `Cc1ccc(S(=O)(=O)N(C)CC(=O)Nc2nc3ccccc3s2)cc1`, the double positive events is, setting by setting: (at 7.7 µM) 30.7%; under setting [1], 26.8%. The percent response (vesicle binding) was 351% (inactive) under setting [1] and 371% (response, at 7.7 µM).

In turn, `Cc1ccc(NC(=O)C2CCCO2)cc1[N+](=O)[O-]` (stereo not given) came in with a double positive events (at 7.7 µM) of 25.5% and a double positive events under setting [1] of 9.4%. The percent response (vesicle binding) under setting [1] was 161% (inactive) and the percent response (vesicle binding) (response, at 7.7 µM) was 161%.

As for `Cc1ccsc1C(=O)OCC(=O)N1CCN(c2ccccc2)CC1`, the double positive events is 17.9% (at 7.7 µM) and 27% under setting [1]. The percent response (vesicle binding) runs as follows: under setting [1], 263% (inactive); (response, at 7.7 µM) 143%.

`O=C(NCc1cccnc1)C(=O)NCC(c1ccco1)N1CCN(c2ccccc2)CC1` (stereo not given) displayed a double positive events (at 7.7 µM) of 20.2% and a double positive events under setting [1] of 6.1%. For the same compound, the percent response (vesicle binding) by setting is: under setting [1], 135% (inactive); (response, at 7.7 µM) 202%.

In turn, `CCOC(=O)C1CCN(C(=O)c2ccc(NC(=O)C3CCCO3)cc2)CC1` (stereo not given) yielded a double positive events (at 7.7 µM) of 27.3%. For the same compound, under setting [1], the double positive events was 1.9% and the percent response (vesicle binding) is 21.8% (active).

For `O=C(Nc1nc(-c2ccccc2)cs1)c1ccc(N2CCOCC2)c([N+](=O)[O-])c1`, the double positive events (at 7.7 µM) came to 8.4% and the double positive events under setting [1] turned out to be 25.6%. Besides, the percent response (vesicle binding) is, setting by setting: under setting [1], 552% (inactive); (response, at 7.7 µM) 78.4%.

As to `Cc1cccc(C(=O)OCC(=O)NN2C(=O)NC3(CCC(C)CC3)C2=O)c1O` (stereo not given), the double positive events (at 7.7 µM) worked out at 19.9% and the double positive events under setting [1] came out at 5.2%. Further, the percent response (vesicle binding) under setting [1] is 35.3% (active) and the percent response (vesicle binding) (response, at 7.7 µM) amounted to 181%.

Take `O=C(CC1=NCCNC(c2ccccc2)C1)c1ccccc1O` (stereo not given): the double positive events reads like this: (at 7.7 µM) 6.2%; under setting [1], 1.7%. Moreover, the percent response (vesicle binding) runs as follows: under setting [1], 65.1% (inactive); (response, at 7.7 µM) 316%.

With `CCNC(=O)CSc1nc(-c2ccccc2)cs1`, the double positive events by setting is: (at 7.7 µM) 25.1%; under setting [1], 14.3%. Further, the percent response (vesicle binding) by setting is: under setting [1], 215% (inactive); (response, at 7.7 µM) 240%.

As to `COc1ccc(C2=CC(=O)CC(c3ccc(OC)cc3)C2)cc1` (stereo not given), the double positive events is, setting by setting: (at 7.7 µM) 14.8%; under setting [1], 3.2%. In addition, the percent response (vesicle binding) by setting is: under setting [1], 110% (inactive); (response, at 7.7 µM) 120%.

Regarding `COc1cc(CNCc2cccnc2)ccc1OCC(=O)NC1CCCCC1`, the double positive events is 18.4% (at 7.7 µM) and 5.7% under setting [1]. Further, the percent response (vesicle binding) is 32.6% (active) under setting [1] and 303% (response, at 7.7 µM).

On to `CCOC(=O)c1c(O)c2cc(Cl)ccc2n(CC)c1=O`, for which the double positive events is, setting by setting: (at 7.7 µM) 10.9%; under setting [1], 12%. Besides, the percent response (vesicle binding) is, setting by setting: under setting [1], 102% (inactive); (response, at 7.7 µM) 127%.

Consider `CC(Sc1nc2ccccc2s1)C(=O)Nc1ccc2c(c1)OCO2` (stereo not given), for which the double positive events is, setting by setting: (at 7.7 µM) 9%; under setting [1], 28%. Also, the percent response (vesicle binding) under setting [1] is 533% (inactive) and the percent response (vesicle binding) (response, at 7.7 µM) was determined as 344%.

For the compound `CCC(C(=O)Nc1ccccc1)c1ccccc1` (stereo not given), the double positive events is, setting by setting: (at 7.7 µM) 6.9%; under setting [1], 21.7%. Moreover, the percent response (vesicle binding) is, setting by setting: under setting [1], 199% (active); (response, at 7.7 µM) 59.2%.

Turning to `COc1ccc(C(=O)C(C)OC(=O)c2sc(C)nc2C)cc1` (stereo not given), the double positive events came to 12.6% (at 7.7 µM) and 13.7% under setting [1]. Further, the percent response (vesicle binding) is, setting by setting: under setting [1], 349% (inactive); (response, at 7.7 µM) 113%.

Turning to `Cc1ccc(C(=O)OCC(=O)NC2CCCCC2)o1`, the double positive events by setting is: (at 7.7 µM) 35.5%; under setting [1], 14%. The percent response (vesicle binding) reads like this: under setting [1], 244% (inactive); (response, at 7.7 µM) 265%.

As to `O=C(NCCN1CCN(c2ccccc2)CC1)c1cccc(Br)c1`, the double positive events (at 7.7 µM) is 24.2% and the double positive events under setting [1] worked out at 13.3%. The percent response (vesicle binding) under setting [1] was 252% (inactive) and the percent response (vesicle binding) (response, at 7.7 µM) turned out to be 278%.

Take `Cc1ccc(NC(=O)COC(=O)c2c(-c3ccccc3)noc2C)c(C)c1`: the double positive events runs as follows: (at 7.7 µM) 5.6%; under setting [1], 14.4%. Further, the percent response (vesicle binding) is, setting by setting: under setting [1], 137% (inactive); (response, at 7.7 µM) 226%.
